Measured values from PubChem BioAssay AID1159580 (chemical genetic matrix, 2015).
About 2,000 (36%) of roughly 5,500 compounds were called active. Another 18% or so got no clear call; they are omitted. No stated cut-off is given here; in the data, active means normalized growth mostly below about 0.91 (no sharp cut-off); inconclusive means no clear call, values can overlap the other calls; inactive means mostly above about 0.92. Some of the results follow.

Assay: chemical genetic growth profiling, strain panel (AID 1159580);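 further: tested at 20 µM; growth read once vehicle control cultures reached saturation at 30 °C; 1 = growth at the plate median or of vehicle wells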
Conditions: growth OD

Measured: normalized growth

CCCC1O[C@@H]2CC3C4CCC5=CC(=O)C=CC5(C)C4[C@@H](O)CC3(C)[C@]2(C(=O)CO)O1 (some centres not stated)
inactive: S. cerevisiae deletion strains, locus YJR075W, strain HOC1, stronger effect = lower value 1 | S. cerevisiae deletion strains, locus YKL009W, strain mrt4, stronger effect = lower value 1.03 | S. cerevisiae deletion strains, locus YKL068W, stronger effect = lower value 1 | S. cerevisiae deletion strains, locus YKL085W, strain MDH1 (second series), stronger effect = lower value 0.994 | S. cerevisiae deletion strains, locus YKL085W, strain MDH1, stronger effect = lower value 0.994 | S. cerevisiae deletion strains, locus YKL160W, strain elf1, stronger effect = lower value 1.01 | S. cerevisiae deletion strains, locus YKL190W, strain CNB1, stronger effect = lower value 0.995 | S. cerevisiae deletion strains, locus YKR001C, strain vps1, stronger effect = lower value 0.997 | S. cerevisiae deletion strains, locus YKR026C, strain gcn3, stronger effect = lower value 1.01 | S. cerevisiae deletion strains, locus YKR091W, strain srl3, stronger effect = lower value 1 | S. cerevisiae deletion strains, locus YLL001W, strain dnm1, stronger effect = lower value 1.02 | S. cerevisiae deletion strains, locus YLL026W, stronger effect = lower value 1.01 | S. cerevisiae deletion strains, locus YLL041C, strain sdh2, stronger effect = lower value 1.01 | S. cerevisiae deletion strains, locus YLR027C, strain aat2, stronger effect = lower value 1 | S. cerevisiae deletion strains, locus YLR039C, strain RIC1, stronger effect = lower value 1.02 | S. cerevisiae deletion strains, locus YLR058C, strain SHM2, stronger effect = lower value 1 | S. cerevisiae deletion strains, locus YLR102C, strain apc9, stronger effect = lower value 1.02 | S. cerevisiae deletion strains, locus YLR113W, strain HOG1, stronger effect = lower value 0.931 | S. cerevisiae deletion strains, locus YLR221C, strain rsa3, stronger effect = lower value 0.986 | S. cerevisiae deletion strains, locus YLR258W, strain gsy2, stronger effect = lower value 1.02 | S. cerevisiae deletion strains, locus YLR262C, strain YPT6 (second series), stronger effect = lower value 1 | S. cerevisiae deletion strains, locus YLR262C, strain YPT6, stronger effect = lower value 1 | S. cerevisiae deletion strains, locus YLR268W, strain sec22, stronger effect = lower value 1 | S. cerevisiae deletion strains, locus YLR320W, strain mms22, stronger effect = lower value 1.01 | S. cerevisiae deletion strains, locus YLR330W, strain CHS5, stronger effect = lower value 1 | S. cerevisiae deletion strains, locus YLR342W, strain FKS1 (second series), stronger effect = lower value 1.02 | S. cerevisiae deletion strains, locus YLR342W, strain FKS1, stronger effect = lower value 1.01 | S. cerevisiae deletion strains, locus YLR357W, strain rsc2, stronger effect = lower value 1.03 | S. cerevisiae deletion strains, locus YLR370C, strain arc18, stronger effect = lower value 1.01 | S. cerevisiae deletion strains, locus YLR371W, strain rom2, stronger effect = lower value 1.02 | S. cerevisiae deletion strains, locus YLR384C, strain iki3, stronger effect = lower value 1.01 | S. cerevisiae deletion strains, locus YLR418C, strain cdc73, stronger effect = lower value 0.978 | S. cerevisiae deletion strains, locus YML016C, strain PPZ1, stronger effect = lower value 1.01 | S. cerevisiae deletion strains, locus YML032C, strain rad52, stronger effect = lower value 1.04 | S. cerevisiae deletion strains, locus YML120C, strain ndi1, stronger effect = lower value 1 | S. cerevisiae deletion strains, locus YML124C, strain tub3, stronger effect = lower value 1.01 | S. cerevisiae deletion strains, locus YMR058W, strain fet3, stronger effect = lower value 1 | S. cerevisiae deletion strains, locus YMR078C, strain ctf18, stronger effect = lower value 1.02 | S. cerevisiae deletion strains, locus YMR125W, strain sto1, stronger effect = lower value 1 | S. cerevisiae deletion strains, locus YMR129W, stronger effect = lower value 1.01 | S. cerevisiae deletion strains, locus YMR205C, strain PFK2, stronger effect = lower value 1 | S. cerevisiae deletion strains, locus YMR223W, strain ubp8, stronger effect = lower value 1.03 | S. cerevisiae deletion strains, locus YMR231W, strain pep5, stronger effect = lower value 1.01 | S. cerevisiae deletion strains, locus YMR263W, strain SAP30, stronger effect = lower value 0.999 | S. cerevisiae deletion strains, locus YMR307W, strain GAS1, stronger effect = lower value 1.06 | S. cerevisiae deletion strains, locus YNL067W, strain RPL9B, stronger effect = lower value 0.99 | S. cerevisiae deletion strains, locus YNL071W, strain lat1, stronger effect = lower value 1 | S. cerevisiae deletion strains, locus YNL128W, strain TEP1, stronger effect = lower value 1 | S. cerevisiae deletion strains, locus YNL153C, strain GIM3, stronger effect = lower value 0.992 | S. cerevisiae deletion strains, locus YNL183C, strain NPR1, stronger effect = lower value 0.962 | S. cerevisiae deletion strains, locus YNL209W, strain ssb2, stronger effect = lower value 1.02 | S. cerevisiae deletion strains, locus YNL233W, strain BNI4, stronger effect = lower value 1.01 | S. cerevisiae deletion strains, locus YNL248C, strain rpa49, stronger effect = lower value 1.04 | S. cerevisiae deletion strains, locus YNL250W, strain rad50, stronger effect = lower value 1.02 | S. cerevisiae deletion strains, locus YNL271C, strain bni1, stronger effect = lower value 1.02 | S. cerevisiae deletion strains, locus YNL298W, strain CLA4, stronger effect = lower value 1.02 | S. cerevisiae deletion strains, locus YNL307C, strain MCK1, stronger effect = lower value 1.03 | S. cerevisiae deletion strains, locus YNL322C, strain KRE1 (second series), stronger effect = lower value 1.01 | S. cerevisiae deletion strains, locus YNL322C, strain KRE1, stronger effect = lower value 1 | S. cerevisiae deletion strains, locus YNR049C, strain mso1, stronger effect = lower value 0.997 | S. cerevisiae deletion strains, locus YNR052C, strain pop2, stronger effect = lower value 1.02 | S. cerevisiae deletion strains, locus YOL006C, strain TOP1, stronger effect = lower value 1 | S. cerevisiae deletion strains, locus YOL012C, strain htz1 1.19 | S. cerevisiae deletion strains, locus YOL147C, strain pex11, stronger effect = lower value 1.02 | S. cerevisiae deletion strains, locus YOR001W, strain rrp6, stronger effect = lower value 0.975 | S. cerevisiae deletion strains, locus YOR061W, strain CKA2, stronger effect = lower value 1 | S. cerevisiae deletion strains, locus YOR069W, strain VPS5, stronger effect = lower value 1 | S. cerevisiae deletion strains, locus YOR070C, strain gyp1, stronger effect = lower value 1.01 | S. cerevisiae deletion strains, locus YOR080W, strain dia2, stronger effect = lower value 0.999 | S. cerevisiae deletion strains, locus YOR083W, strain WHI5, stronger effect = lower value 0.991 | S. cerevisiae deletion strains, locus YOR106W, strain vam3, stronger effect = lower value 1.03 | S. cerevisiae deletion strains, locus YOR136W, strain idh2, stronger effect = lower value 1.03 | S. cerevisiae deletion strains, locus YOR144C, strain elg1, stronger effect = lower value 1.01 | S. cerevisiae deletion strains, locus YOR184W, strain ser1, stronger effect = lower value 1.05 | S. cerevisiae deletion strains, locus YOR231W, strain MKK1, stronger effect = lower value 0.961 | S. cerevisiae deletion strains, locus YOR265W, strain rbl2, stronger effect = lower value 1 | S. cerevisiae deletion strains, locus YOR270C, strain vph1, stronger effect = lower value 1.06 | S. cerevisiae deletion strains, locus YOR290C, strain snf2, stronger effect = lower value 1.03 | S. cerevisiae deletion strains, locus YOR316C, strain cot1, stronger effect = lower value 1.02 | S. cerevisiae deletion strains, locus YPL051W, strain arl3, stronger effect = lower value 0.998 | S. cerevisiae deletion strains, locus YPL055C, strain LGE1, stronger effect = lower value 0.999 | S. cerevisiae deletion strains, locus YPL078C, strain atp4, stronger effect = lower value 1.02 | S. cerevisiae deletion strains, locus YPL106C, strain sse1, stronger effect = lower value 1.08 | S. cerevisiae deletion strains, locus YPL240C, strain hsp82, stronger effect = lower value 0.995 | S. cerevisiae deletion strains, locus YPL241C, strain CIN2, stronger effect = lower value 0.998 | S. cerevisiae deletion strains, locus YPL256C, strain CLN2, stronger effect = lower value 1.03 | S. cerevisiae deletion strains, locus YPR119W, strain clb2, stronger effect = lower value 1.01 | S. cerevisiae deletion strains, locus YPR141C, strain kar3, stronger effect = lower value 1.02 | S. cerevisiae deletion strains, locus YPR163C, strain tif3, stronger effect = lower value 1.03 | S. cerevisiae deletion strains, locus YPR167C, strain met16, stronger effect = lower value 1.02 | S. cerevisiae deletion strains, strain wtn01, stronger effect = lower value 0.984 | S. cerevisiae strains, strain wild type, stronger effect = lower value 0.999
